Results as given in PubChem BioAssay (NCATS).
Several values for one entry are separate records, joined by “and”; a condition that tells them apart may be missing. Equal entries are not always repeated. Results filed as inconclusive are left out. Activity calls are given as the source filed them. Unless noted, calls follow the shape of the dose curve; as a rule, active = well fitted curve in the direction sought with a large enough effect; inconclusive = small, poorly fitted or top-dose-only effect, or another doubt; inactive = no such curve, though single readings can be large; an effect the other way counts as inactive or inconclusive.

How the values were obtained:
[1] = Cell Viability - Hek293 (AID 427;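 active = compounds whose dose-response curve shows a full or clear partial loss of cell viability, called from curve shape rather than a numeric limit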;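 also: potency is read from the fitted curve at half-maximal effect; cells exposed to compound for 40 hours at 37 °C before reading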); conditions: qHTS
Summary of the method: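 Luminescent ATP content (CellTiter-Glo, 20 min at room temperature) was measured after a 40 hr, 37 °C compound exposure of HEK293 cells. AC50 values came from Hill-equation fits of qHTS concentration-response data normalized to DMSO and 100 uM tamoxifen.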

[2] = Cell Viability - SK-N-SH (AID 435; calls by dose curve; also: potency is read from the fitted curve at half-maximal effect); conditions: SK-N-SH neuroblastoma cell viability qHTS
Summary of the method: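 qHTS cytotoxicity: CellTiter-Glo ATP luminescence after 40 h compound exposure of human neuroblastoma SK-N-SH cells at 37 °C. AC50 derived by Hill-equation fitting, with DMSO as basal and 100 uM tamoxifen as full inhibition.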

[3] = Cell Viability - SH-SY5Y (AID 544); conditions: SH-SY5Y neuroblastoma cell viability; viability change, negative = cytotoxic: at 92.2 µM (top of the series);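 also: cells exposed to compound for 40 hours; nearly all actives have a fitted effect of over 55% in size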; also: potency is read from the fitted curve at half-maximal effect;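 as to viability change, negative = cytotoxic: 0% = DMSO alone and -100% = 100 µM tamoxifen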
Summary of the method: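 Cells were plated at 1500 per well and allowed 5 hr at 37 °C. Compounds were added across a concentration range and incubated 40 hr at 37 °C. CellTiter-Glo was added for 20 min at room temperature before luminescence reading.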

[4] = Cell Viability - LYMP2-001 (AID 921); also: nearly all actives have a fitted effect of over 70% in size; also: potency is read from the fitted curve at half-maximal effect
Summary of the method: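 Cellular ATP loss read by luciferase luminescence after 24 h compound exposure at 37 C in complete medium. LYMP2-001 lymphoblastoid cells, 2500/well; qHTS concentration-response data fitted with Hill equation for AC50.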

[5] = Cell Viability - LYMP1-003 - Assay at 40 hr (AID 964); also: nearly all actives have a fitted effect of over 60% in size; also: potency is read from the fitted curve at half-maximal effect
Summary of the method: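 Luminescent ATP signal (CellTiter-Glo) served as the viability read-out after 40 hr compound treatment of human lymphoblastoid LYMP1-003 cells at 37 C. Decreases in ATP were fitted with the Hill equation to give AC50.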

[6] = Cell Viability - LYMP2-004 (AID 966);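 also: plate controls were DMSO only for no effect and tetraoctylammonium bromide control for full effect; nearly all actives have a fitted effect of over 65% in size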
Summary of the method: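 qHTS cytotoxicity: human lymphoblastoid line, 24 hr compound treatment, 37 C, complete medium. Viability read as cellular ATP via luciferase luminescence; tetraoctylammonium bromide served as positive control.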

[7] = Cell Viability - LYMP2-005 (AID 967);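 also: plate controls were DMSO only for no effect and 92 µM tetraoctylammonium bromide control for full effect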
Summary of the method: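 LYMP2-005 human lymphoblastoid cells (2500/well) were treated with compounds for 24 h at 37 C. Intracellular ATP was then measured by CellTiter-Glo luminescence after 30 min at room temperature. AC50 values came from Hill-equation fits of qHTS concentration-response data.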

[8] = Cell Viability - LYMP2-015 (AID 971);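 also: 0% = DMSO only and full effect = 92 µM tetraoctylammonium bromide; nearly all actives have a fitted effect of over 55% in size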
Summary of the method: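 Cells are seeded at 2500 per well and incubated 5 hr at 37 C. Compounds are added across a concentration series for 24 hr at 37 C. CellTiter-Glo is added, and luminescence is read after 30 min at room temperature.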

[9] = Cell Viability - LYMP2-021 (AID 974);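 also: compound exposure lasts 24 hours at 37 °C; % is scaled to controls: 0 for no effect and ±100 for the full control effect; nearly all actives have a fitted effect of over 55% in size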
Summary of the method: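 Loss of cellular ATP, measured with a luciferase-based CellTiter-Glo readout, serves as the toxicity signal in human lymphoblastoid cells treated for 24 hours at 37 C. Potency is reported as AC50 from a standard Hill model.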

[10] = Cell Viability - LYMP2-006 (AID 978); also: nearly all actives have a fitted effect of over 60% in size; also: potency is read from the fitted curve at half-maximal effect
Summary of the method: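 Potency values are Hill-fit AC50s for decreases in intracellular ATP (CellTiter-Glo luminescence). LYMP2-006 lymphoblastoid cells, 2500 per well, were exposed to compound in complete culture medium for 24 hr at 37 C.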

[11] = Cell Viability - LYMP2-010 (AID 981); also: nearly all actives have a fitted effect of over 55% in size; also: potency is read from the fitted curve at half-maximal effect
Summary of the method: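 Steps: seed 2500 LYMP2-010 cells per well; incubate 5 hr at 37 C; add compound; incubate 24 hr at 37 C; add CellTiter-Glo, wait 30 min at room temperature; read luminescence. Concentration-response fitted to Hill equation for AC50.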

[12] = Cell Viability - LYMP2-012 (AID 982); also: potency is read from the fitted curve at half-maximal effect
[13] = Cell Viability - LYMP2-022 (AID 987); also: nearly all actives have a fitted effect of over 55% in size; also: potency is read from the fitted curve at half-maximal effect;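 as to viability change, negative = cytotoxic: 0% = DMSO alone and full effect = tetraoctylammonium bromide at 92 µM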
Summary of the method: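 Cells were seeded at 2500 per well, rested 5 hr at 37 C, and treated with titrated compounds for 24 hr at 37 C. Cellular ATP was then quantified by luciferase luminescence, and AC50 values were derived from Hill-modelled concentration-response curves.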

[14] = Cell Viability - LYMP2-024 (AID 988); also: nearly all actives have a fitted effect of over 60% in size; also: potency is read from the fitted curve at half-maximal effect
Summary of the method: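 qHTS cytotoxicity, human lymphoblastoid line, complete medium; 24 h cpd treatment, 37 C; CellTiter-Glo ATP luminescence readout; tetraoctylammonium bromide positive control; AC50 via Hill fit.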

[15] = biological target: Thyroid hormone receptor beta (Homo sapiens) (UniProt P10828); assay: qHTS assay for small molecule antagonists of thyroid hormone receptor beta signaling (AID 588547; active = well fitted inhibition curve with a large enough effect in the signal ratio, with a control signal flat, not every such curve was filed as active; the % refers to the signal ratio;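 also: cells stimulated with 0.4 nM T3 agonist during compound exposure; % is scaled to controls: 0 for no effect and ±100 for the full control effect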); conditions: TR-UAS-bla HEK293, beta-lactamase ratio, antagonist mode, 18 h
Sequence of Thyroid hormone receptor beta (Homo sapiens) (P10828 whole entry, looked up): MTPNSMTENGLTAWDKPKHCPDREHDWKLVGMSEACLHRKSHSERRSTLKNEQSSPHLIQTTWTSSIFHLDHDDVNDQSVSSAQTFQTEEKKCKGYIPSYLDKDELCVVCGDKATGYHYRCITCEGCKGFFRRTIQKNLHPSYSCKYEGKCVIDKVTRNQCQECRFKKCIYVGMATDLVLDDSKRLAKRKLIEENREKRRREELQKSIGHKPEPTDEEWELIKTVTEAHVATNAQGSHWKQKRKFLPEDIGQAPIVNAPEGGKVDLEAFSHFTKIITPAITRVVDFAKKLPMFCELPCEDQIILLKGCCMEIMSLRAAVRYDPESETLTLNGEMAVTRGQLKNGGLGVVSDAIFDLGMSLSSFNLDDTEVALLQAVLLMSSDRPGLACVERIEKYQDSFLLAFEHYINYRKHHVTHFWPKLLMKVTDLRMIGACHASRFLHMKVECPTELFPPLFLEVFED
Summary of the method: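 TR-UAS-bla GripTite HEK293 cells in 2% charcoal/dextran FBS medium; compounds 0.59 nM to 92 uM with T3 at 0.4nM final, 18 h at 37 C. Beta-lactamase read by CCF4 fluorescence (460/530 nm); Hill fits gave IC50 and efficacy.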

[16] = qHTS assay for small molecule activators of the p53 signaling pathway (AID 651743; active = well fitted activation curve with a large enough effect in the signal ratio, not every such curve was filed as active; the % refers to the signal ratio; also: % of control where 0% means no effect); conditions: HCT-116 p53RE-bla, beta-lactamase FRET ratio, 16 h; activation: active compounds read high
Summary of the method: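 Following 16 hours of compound exposure at 37 C, HCT-116 cells bearing the p53RE-bla reporter were loaded with LiveBLAzer B/G FRET substrate for 2 hours at room temperature and fluorescence intensity was recorded.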

[17] = qHTS assay for small molecule disruptors of the mitochondrial membrane potential - 1 hr assay (AID 651754; calls by dose curve; also: nearly all actives have a fitted effect of over 35% in size; also: potency is read from the fitted curve at half-maximal effect)
Summary of the method: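 Loss of mitochondrial potential shifts the cationic dye from red mitochondrial aggregates to green cytoplasmic monomers. Cells (HepG2) are treated with compound for 1 hr before a 30 min dye incubation at 37C.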

[18] = qHTS assay for small molecule disruptors of the mitochondrial membrane potential - 5 hr assay (AID 651755; calls by dose curve; also: nearly all actives have a fitted effect of over 40% in size; also: potency is read from the fitted curve at half-maximal effect)
Summary of the method: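 Read-out: ratiometric Mito-MPS fluorescence, green monomer (ex 490/em 535) vs red mitochondrial aggregate (ex 540/em 590). HepG2 cells treated 5 hr at 37C before 30 min dye loading.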

[19] = qHTS assay for small molecule antagonists of the retinoid-related orphan receptor gamma (ROR-gamma) signaling pathway - cell viability counter screen (AID 720652; active = well fitted curve in the direction sought with a large enough effect in the repeat runs; an effect the other way counts as inactive or inconclusive;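 also: CHO reporter cells with doxycycline-induced ROR-gamma expression; compound exposure lasted 16 hr before ATP read; % is scaled to controls: 0 for no effect and ±100 for the full control effect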)
Summary of the method: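 Steps: seed CHO cells bearing TET-inducible ROR and ROR response element-luciferase; rest 5 hr at 37 C; add compound, then doxycycline; incubate 16 hr; add CellTiter-Glo and read luminescence as ATP-based viability.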

[20] = biological target: Nuclear receptor subfamily 1 group I member 2 (Rattus norvegicus) (UniProt Q9R1A7); assay: qHTS assay for small molecule activators of the rat pregnane X receptor (rPXR) signaling pathway (AID 651751; call rule not given here; also: 0% is about no effect); conditions: rPXR reporter cells, luciferase (One-Glo), 24 h
Sequence of Nuclear receptor subfamily 1 group I member 2 (Rattus norvegicus) (Q9R1A7 whole entry, looked up): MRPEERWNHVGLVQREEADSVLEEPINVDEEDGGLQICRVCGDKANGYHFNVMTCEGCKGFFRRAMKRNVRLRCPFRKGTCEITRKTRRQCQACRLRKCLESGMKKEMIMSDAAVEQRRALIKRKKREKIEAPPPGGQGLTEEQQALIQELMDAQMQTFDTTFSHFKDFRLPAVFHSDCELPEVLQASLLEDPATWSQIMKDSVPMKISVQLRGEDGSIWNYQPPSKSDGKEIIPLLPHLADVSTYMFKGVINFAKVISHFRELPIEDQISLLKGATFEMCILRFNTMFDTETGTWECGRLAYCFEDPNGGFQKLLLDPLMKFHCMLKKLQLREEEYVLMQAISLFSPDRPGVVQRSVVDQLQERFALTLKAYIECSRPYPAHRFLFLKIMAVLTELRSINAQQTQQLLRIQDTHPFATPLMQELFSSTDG

O=C(O)c1ccc([N+](=O)[O-])cc1
inactive: Potency [1] > 92 µM | Potency [2] > 92 µM | Potency [3] | Potency [4] | Potency [5] | Potency [6] | Potency [7] | Potency [8] | Potency [9] | Potency [10] | Potency [11] | Potency [12] | Potency [13] | Potency [14] | activity change % (negative = inhibition) [15] -4.73% | activation [16] -2.78% and 0.222% | Potency [17] | Potency [18] | Potency [19] | max response [20] -2.43% and -1.7%

Clc1nc2ccccc2nc1Cl
inactive: Potency [1] > 92 µM | Potency [2] > 92 µM | Potency [5] | Potency [6] | Potency [7] | Potency [10] | activity change % (negative = inhibition) [15] -2.15% | Potency [17] | Potency [18]

O=[N+]([O-])c1cc(N(CCO)CCO)ccc1NCCO
inactive: Potency [4] | Potency [7] | Potency [8] | Potency [11] | Potency [12] | Potency [13] | Potency [14] | activity change % (negative = inhibition) [15] 14.2% and 12% | activation [16] -5.39% and -4.71% | Potency [17] | Potency [19] | max response [20] -6.76% and -5.03%

O=[N+]([O-])c1cc(Cl)c(Cl)c(Cl)c1Cl
active: Potency [3] 31.6 µM
inactive: Potency [4] | Potency [7] | Potency [12] | activity change % (negative = inhibition) [15] 1.99% | activation [16] 0.035% | Potency [17] | Potency [18] | max response [20] 0.233%

C/C=C1/C(=O)C[C@H]2[C@@H]3CCC4=CC(=O)CC[C@]4(C)[C@H]3CC[C@]12C
inactive: Potency [6] | Potency [7] | Potency [17] | Potency [18]
active: Potency [3] 25.1 µM | Potency [4] 50.1 µM | Potency [5] 39.8 µM | Potency [10] 50.1 µM | Potency [11] 39.8 µM | Potency [12] 39.8 µM | Potency [13] 39.8 µM | Potency [14] 39.8 µM

C=C(C#N)C(=O)OCC
inactive: Potency [1] > 92 µM | Potency [2] > 92 µM | Potency [3] | Potency [4] | Potency [5] | Potency [7] | Potency [8] | Potency [9] | Potency [11] | Potency [12] | Potency [14] | activity change % (negative = inhibition) [15] 4.82% | activation [16] 2.02% | Potency [17] | Potency [18] | Potency [19] | max response [20] -1.42%

Nc1ccc(-c2ccc(N)c(O)c2)cc1O
inactive: Potency [2] > 92 µM | Potency [5] | Potency [10] | activity change % (negative = inhibition) [15] -12.5% | activation [16] 2.61% | Potency [17] | Potency [19] | max response [20] -1.46%

O=CC(=O)c1ccccc1
inactive: Potency [1] > 92 µM | Potency [2] > 92 µM | Potency [3] | Potency [5] | Potency [7] | Potency [11] | Potency [12] | activation [16] -5.31% | Potency [17] | Potency [18] | Potency [19] | max response [20] 11.8%

Nc1ccc(N=Nc2ccccc2)c(N)c1
active: Potency [17] 9.44 µM | Potency [18] 10.6 µM
inactive: Potency [1] > 92 µM | Potency [2] > 92 µM | Potency [4] | Potency [5] | Potency [6] | Potency [7] | Potency [8] | Potency [9] | Potency [10] | Potency [11] | Potency [12] | Potency [13] | Potency [14] | activity change % (negative = inhibition) [15] 1.36% | activation [16] -4.52% | Potency [19]

C[C@@H]1CC2(OC(O)[C@]3(C)O[C@H]23)O[C@H]2C[C@@]3(C)[C@@H]4CC[C@H]5C(C)(C)C(O[C@@H]6OC[C@@H](O)[C@H](O)[C@H]6O)CC[C@@]56C[C@@]46CC[C@]3(C)[C@@H]12 (stereo partly drawn)
active: Potency [12] 50.1 µM | Potency [14] 39.8 µM
inactive: Potency [2] > 92 µM | Potency [7] | Potency [8] | Potency [9] | activation [16] -3.37% | max response [20] -9.9%

O=C(O)c1cc(N=Nc2ccc([N+](=O)[O-])cc2)ccc1O
inactive: Potency [1] > 92 µM | Potency [2] > 92 µM | Potency [3] | Potency [5] | Potency [6] | Potency [7] | Potency [8] | Potency [10] | Potency [11] | activity change % (negative = inhibition) [15] 12.8% | activation [16] -5.24% | Potency [19]
active: Potency [17] 37.6 µM
